The nature of test [1]: P-glycoprotein substrates identified in KB-3-1 adenocarcinoma cell line, qHTS therapeutic library screen (AID 1346986). Note: nearly all actives have a fitted effect of over 60% in size.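 Note: potency is the fitted concentration of half-maximal effect; potency is for cytotoxicity meaning loss of cell viability.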 The procedure, abridged: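 72 h cell-killing screen, 500 cells/well, CellTiter-Glo luminescence. Paired lines KB-3-1/KB-8-5-11; P-gp dependence checked by tariquidar co-treatment and HEK-293 MDR-19 versus empty-vector cells.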
(In general: qHTS replaces the single test concentration by a dilution series.)

A short description of test [2]: P-glycoprotein substrates identified in KB-8-5-11 adenocarcinoma cell line, qHTS therapeutic library screen (AID 1346987). Note: nearly all actives have a fitted effect of over 65% in size. Note: potency is the fitted concentration of half-maximal effect. In short, it runs like this: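 Compounds are pinned in dose-response onto KB-8-5-11 cells (500 cells/well, colchicine-free medium) and left 72 h at 37 degree C. CellTiter-Glo luminescence then yields AC50 values.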
Test [3] in a line: NS1 protein of Zika virus - qHTS assay to identify small molecule inhibitors in human HEK 293 cells (AID 1347053). Note: series mostly up to about 46 µM; nearly all actives have a fitted effect of over 55% in size. In short, it runs like this:
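In this cell-based screen, HEK 293 cultures received compound for one hour before Zika MR766 at MOI = 0.5. NS1 was quantified 24 hours later by TR-FRET, normalized to virus-free wells and infected wells.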

Test [4] is described as follows: qHTS of pediatric cancer cell lines to identify multiple opportunities for drug repurposing: Primary screen for SJ-GBM2 cells (AID 1347091). Note: potency is the fitted concentration of half-maximal effect. In short, it runs like this: (§1)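 Eight- or eleven-point concentration series, 48 h treatment at 37 degrees C in growth media; readout CellTiter-Glo luminescence. Potency and efficacy were taken from the concentration-response curves.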

Test [5] in a line: qHTS of pediatric cancer cell lines to identify multiple opportunities for drug repurposing: Primary screen for NB-EBc1 cells (AID 1347095). Note: potency is the fitted concentration of half-maximal effect. In short, it runs like this: (§2)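 Following a 5-hour attachment period, cells at 500-1,000/well received compounds and were cultured for 48 hours. CellTiter-Glo was added and luminescence read to estimate viable, metabolically active cells.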

A short description of test [6]: qHTS of pediatric cancer cell lines to identify multiple opportunities for drug repurposing: Primary screen for U-2 OS cells (AID 1347096). Note: nearly all actives have a fitted effect of over 50% in size. Note: potency is the fitted concentration of half-maximal effect. In short, it runs like this:
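Cells (500-1,000/well) in growth media were settled 5 h at 37 degrees C, then given compounds for 48 h. Viability was read as CellTiter-Glo luminescence. Primary runs used MIPE at 11 points (0.78 nM-46 µM) and NPC at 8 points (0.59 nM-46 µM); follow-ups used 11 points.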

The nature of test [7]: qHTS of pediatric cancer cell lines to identify multiple opportunities for drug repurposing: Primary screen for Saos-2 cells (AID 1347097). Note: nearly all actives have a fitted effect of over 40% in size. Note: potency is the fitted concentration of half-maximal effect. In short, it runs like this: as §2
Test [8] can be described thus: qHTS of pediatric cancer cell lines to identify multiple opportunities for drug repurposing: Primary screen for A673 cells (AID 1347092). Note: nearly all actives have a fitted effect of over 45% in size. Note: potency is the fitted concentration of half-maximal effect. The procedure, abridged:
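Luminescence from CellTiter-Glo, taken after 15 min at room temperature, served as the proxy for metabolically active cells following 48 h treatment. Both potency and efficacy were taken from curves fitted to the titration data.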

The nature of test [9]: qHTS of pediatric cancer cell lines to identify multiple opportunities for drug repurposing: Primary screen for SK-N-SH cells (AID 1347098). Note: nearly all actives have a fitted effect of over 65% in size. Note: potency is the fitted concentration of half-maximal effect. The procedure, abridged: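 Cells (500-1,000/well) rested 5 h, then received compounds for 48 h; metabolically active cells were measured by CellTiter-Glo luminescence. Final concentrations spanned up to 46 µM (MIPE, 11-point) or 0.59 nM-46 µM (NPC, 8-point) in primary screens, 11-point in follow-ups.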

Test [10] is described as follows: qHTS of pediatric cancer cell lines to identify multiple opportunities for drug repurposing: Primary screen for TC32 cells (AID 1347089). Note: nearly all actives have a fitted effect of over 60% in size. In short, it runs like this: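 qHTS, TC32, 48 h drug treatment, CellTiter-Glo luminescence as a proxy for metabolically active cells; primary top concentration 46 µM (MIPE 11-pt, NPC 8-pt); confirmatory 11-pt.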
Test [11] in a line: qHTS of pediatric cancer cell lines to identify multiple opportunities for drug repurposing: Primary screen for SK-N-MC cells (AID 1347093). Note: potency is the fitted concentration of half-maximal effect. In short, it runs like this: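 Metabolically active cells were quantified by ATP-dependent luminescence (CellTiter-Glo, 15 min at room temperature) following 48 h treatment. Cells had been plated at 500-1,000 per well and settled for 5 h beforehand.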

Test [12] can be described thus: qHTS of pediatric cancer cell lines to identify multiple opportunities for drug repurposing: Primary screen for DAOY cells (AID 1347090). Note: nearly all actives have a fitted effect of over 55% in size. Note: potency is the fitted concentration of half-maximal effect. The procedure, abridged:
as §1

The nature of test [13]: qHTS of pediatric cancer cell lines to identify multiple opportunities for drug repurposing: Primary screen for BT-37 cells (AID 1347094). Note: potency is the fitted concentration of half-maximal effect. In short, it runs like this: as §2
Test [14] is described as follows: Natriuretic polypeptide receptor (hNpr1) antagonism - Pilot counterscreen GloSensor control cell line (AID 1347045; calls by dose curve; note: series mostly up to about 38 µM). The procedure, abridged: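 Control counterscreen: luciferase cGMP-biosensor HEK293 cells (no Npr1) received compound for 30 min at room temperature after GloSensor substrate loading. Luminescence was measured before and 20 min after soluble guanylyl cyclase activation by 50 uM nitroprusside.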

Test [15] addresses Atrial natriuretic peptide receptor 1 (Homo sapiens) (UniProt P16066). Description: Natriuretic polypeptide receptor (hNpr1) antagonism - Pilot screen (AID 1347049; calls by dose curve;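 note: HEK293 cells with hNpr1 and GloSensor cGMP luciferase stimulated by 0.1 nM hNppA; agonist-evoked cGMP luminescence read 20 min after hNppA addition; series mostly up to about 58 µM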). In short, it runs like this: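 Cells expressing receptor plus cGMP biosensor are seeded and incubated overnight at 37C, then loaded with GloSensor reagent (2% final) at room temperature for 2 h. Library compounds go on for 30 min. A pre-read precedes agonist (hNppA, 0.1 nM final) and a 20-min readout.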

Test [16] concerns the target Atrial natriuretic peptide receptor 2 (Homo sapiens) (UniProt P20594). Description: Natriuretic polypeptide receptor (hNpr2) antagonism - Pilot subtype selectivity assay (AID 1347050; calls by dose curve). The procedure, abridged: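 Read-out: GloSensor luminescence (CCD imager), baseline vs post-stimulation. HEK293 cells expressing hNpr2; compounds pre-incubated 30-50 min at ambient temperature; hNppC 1 nM final, 20 min.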

For test [17], the target named is Parathyroid hormone/parathyroid hormone-related peptide receptor (Homo sapiens) (UniProt Q03431). Description: qHTS for PTHR1 Agonists: Optimization Screen against the NCGC LOPAC library (AID 1347079).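 Note: GloSensor cAMP luminescence in HEK-293 GP2 cells expressing human PTHR1 with IBMX.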 In short, it runs like this: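 HEK-293 GP2 cells, PTHR1 + GloSensor cAMP; 3000 cells/well, o/n. Luciferin + IBMX 0.5mM each (stock), 1 hr 37C. Cpd titration, 1 hr 37C. Lum after 15 min RT. Ctrl M-PTH(1-15) top 10uM.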
Chain of Parathyroid hormone/parathyroid hormone-related peptide receptor (Homo sapiens) (Q03431 whole entry, looked up): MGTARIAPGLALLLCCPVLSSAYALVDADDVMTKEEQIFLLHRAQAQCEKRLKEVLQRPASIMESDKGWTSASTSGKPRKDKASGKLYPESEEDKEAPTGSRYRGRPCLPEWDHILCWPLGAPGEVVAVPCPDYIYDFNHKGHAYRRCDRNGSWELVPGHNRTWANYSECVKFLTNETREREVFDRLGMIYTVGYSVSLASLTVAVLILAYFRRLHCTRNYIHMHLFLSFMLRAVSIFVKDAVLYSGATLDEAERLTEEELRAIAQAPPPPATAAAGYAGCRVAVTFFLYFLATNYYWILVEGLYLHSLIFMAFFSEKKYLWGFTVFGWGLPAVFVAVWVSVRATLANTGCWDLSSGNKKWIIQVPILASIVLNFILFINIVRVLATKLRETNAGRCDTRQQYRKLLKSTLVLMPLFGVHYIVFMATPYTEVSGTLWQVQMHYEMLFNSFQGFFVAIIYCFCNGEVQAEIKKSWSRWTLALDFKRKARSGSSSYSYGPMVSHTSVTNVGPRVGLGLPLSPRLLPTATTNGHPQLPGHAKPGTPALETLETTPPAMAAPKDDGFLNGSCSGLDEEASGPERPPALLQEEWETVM

Several values for one entry are separate records, joined by “and”; a condition that tells them apart may be missing. Equal values may be shown once. Results filed as inconclusive are left out. Some structures have more than one record in an assay (separate samples or runs), and their calls can disagree. Activity calls are given as the source filed them. Unless noted, calls come from the whole dose curve; as a rule, active = well fitted curve in the direction sought with a large enough effect; inconclusive = small, poorly fitted or top-dose-only effect, or another doubt; inactive = no such curve, though single readings can be large; an effect the other way counts as inactive or inconclusive.

Chain of Atrial natriuretic peptide receptor 1 (Homo sapiens) (P16066 whole entry, looked up): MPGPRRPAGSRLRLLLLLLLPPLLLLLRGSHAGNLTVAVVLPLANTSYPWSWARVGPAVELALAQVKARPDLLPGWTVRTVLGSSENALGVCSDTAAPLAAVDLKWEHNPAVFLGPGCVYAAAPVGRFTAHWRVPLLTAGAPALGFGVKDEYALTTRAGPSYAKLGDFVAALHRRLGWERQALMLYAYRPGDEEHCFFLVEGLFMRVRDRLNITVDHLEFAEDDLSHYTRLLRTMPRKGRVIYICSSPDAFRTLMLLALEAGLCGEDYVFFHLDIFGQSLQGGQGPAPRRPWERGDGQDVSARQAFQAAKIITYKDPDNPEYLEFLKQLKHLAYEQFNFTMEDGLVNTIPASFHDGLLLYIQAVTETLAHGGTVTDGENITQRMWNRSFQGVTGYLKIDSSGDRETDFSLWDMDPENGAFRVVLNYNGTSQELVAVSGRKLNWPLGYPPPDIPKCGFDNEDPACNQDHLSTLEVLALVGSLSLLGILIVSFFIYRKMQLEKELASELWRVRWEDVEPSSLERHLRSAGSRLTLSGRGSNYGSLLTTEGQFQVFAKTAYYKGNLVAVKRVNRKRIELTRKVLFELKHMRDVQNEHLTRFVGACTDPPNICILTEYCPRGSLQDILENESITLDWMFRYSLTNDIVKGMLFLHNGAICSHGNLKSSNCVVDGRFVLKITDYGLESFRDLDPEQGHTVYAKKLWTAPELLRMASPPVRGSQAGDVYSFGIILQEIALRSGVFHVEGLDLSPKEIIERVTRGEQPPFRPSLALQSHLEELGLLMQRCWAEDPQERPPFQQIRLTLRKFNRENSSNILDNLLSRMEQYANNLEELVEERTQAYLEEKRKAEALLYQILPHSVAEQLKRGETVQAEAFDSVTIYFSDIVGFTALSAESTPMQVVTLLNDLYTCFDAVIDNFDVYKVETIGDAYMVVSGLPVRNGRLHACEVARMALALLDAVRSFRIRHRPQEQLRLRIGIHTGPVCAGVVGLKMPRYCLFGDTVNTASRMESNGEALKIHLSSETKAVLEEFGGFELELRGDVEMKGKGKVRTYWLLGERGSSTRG
Chain of Atrial natriuretic peptide receptor 2 (Homo sapiens) (P20594 whole entry, looked up): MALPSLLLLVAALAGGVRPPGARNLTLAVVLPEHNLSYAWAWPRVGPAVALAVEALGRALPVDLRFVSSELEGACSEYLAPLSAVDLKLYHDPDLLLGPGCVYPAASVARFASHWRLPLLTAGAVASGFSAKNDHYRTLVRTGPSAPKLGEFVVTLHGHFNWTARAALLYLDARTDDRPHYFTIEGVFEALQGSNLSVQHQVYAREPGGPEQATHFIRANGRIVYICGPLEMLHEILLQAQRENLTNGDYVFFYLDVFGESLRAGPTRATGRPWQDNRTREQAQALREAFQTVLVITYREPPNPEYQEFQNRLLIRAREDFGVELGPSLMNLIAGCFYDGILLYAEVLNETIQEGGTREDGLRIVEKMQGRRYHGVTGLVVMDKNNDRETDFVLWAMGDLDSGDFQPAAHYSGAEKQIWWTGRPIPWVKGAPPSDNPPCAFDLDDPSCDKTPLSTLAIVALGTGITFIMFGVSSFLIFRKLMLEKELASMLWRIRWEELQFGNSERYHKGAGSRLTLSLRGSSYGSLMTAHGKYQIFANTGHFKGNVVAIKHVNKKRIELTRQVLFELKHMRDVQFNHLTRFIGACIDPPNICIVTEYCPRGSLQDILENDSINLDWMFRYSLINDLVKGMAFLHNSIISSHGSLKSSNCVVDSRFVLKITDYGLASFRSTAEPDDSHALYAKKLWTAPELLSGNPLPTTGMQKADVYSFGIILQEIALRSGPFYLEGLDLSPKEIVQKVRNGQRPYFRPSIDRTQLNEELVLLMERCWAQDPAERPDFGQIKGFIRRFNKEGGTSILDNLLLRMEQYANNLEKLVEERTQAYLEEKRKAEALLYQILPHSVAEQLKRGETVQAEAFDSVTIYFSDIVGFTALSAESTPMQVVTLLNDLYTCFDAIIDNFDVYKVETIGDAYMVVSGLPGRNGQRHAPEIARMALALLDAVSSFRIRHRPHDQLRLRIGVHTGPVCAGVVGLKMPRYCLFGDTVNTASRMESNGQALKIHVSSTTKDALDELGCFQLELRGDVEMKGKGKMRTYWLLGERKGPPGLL

With `CN[C@@H](C)[C@H]1[C@H](O)C[C@@]2(C)[C@@H]3CC[C@H]4C(C)(C)[C@@H](NC)CC[C@@]45C[C@@]35CC[C@]12C`, the outcome in test [1] was “inactive [at 9.29 µM]”. The Potency result in [2], in test [3], in test [4], in test [5], in [6] and in [7] was “inactive” in each case.
In the case of `Cn1c(=O)c(Oc2ccc(F)cc2F)cc2cnc(NC3CCOCC3)nc21`, the Potency entry in test [1], in test [2], in [3], in test [4], in test [8] and in [5] was “inactive” throughout. Also, the Potency result in test [6] and in test [9] was “inactive” in each case.
As to `COc1ccc(-c2cc3nccn3c(Nc3ncccc3C(N)=O)n2)cc1OC`, the Potency in test [1] was 6.51 µM (active); in [8], 1.48 µM (active); in test [11], 1.66 µM (active); in [5], 2.64 µM (active); in test [7], 1.05 µM (active). Further, the Potency result in [3] and in test [10] was “inactive” each time.
As for `COc1nccc(-c2c(-c3ccc(F)cc3)ncn2C2CCNCC2)n1`, the Potency result in test [1], in test [2], in [3], in test [12], in [11] and in test [5] was “inactive” in each case. Moreover, the Potency entry in [6] and in test [9] was “inactive” each time.
As to `CCOC(=O)N1CCN([N+]([O-])=NOc2cc(ON=[N+]([O-])N3CCN(C(=O)OCC)CC3)c([N+](=O)[O-])cc2[N+](=O)[O-])CC1`, the Potency result in test [1], in [2], in test [3], in test [8], in test [13] and in [6] was “inactive” throughout. Also, the Potency result in test [7] and in test [9] was “inactive” each time. Further, the figures for the Potency in test [4] and in test [5] were 14.8 µM (active) and 5.9 µM (active), respectively.
Consider `Cc1ccc(S(=O)(=O)OCC(=O)Nc2ccc(C(=O)O)c(O)c2)cc1`, for which the Potency result in [1], in [2], in test [3], in [12], in [4] and in [13] was “inactive” in each case. Moreover, the Potency entry in test [5], in test [6] and in [7] was “inactive” in each case. The Potency in test [8] is 14.8 µM (active); in test [11], 9.35 µM (active).
As for `CCN1CCN(c2ccc(Nc3cc(N(C)C(=O)Nc4c(Cl)c(OC)cc(OC)c4Cl)ncn3)cc2)CC1`, the Potency entry is “inactive and 16.4 µM (active)” in [2]; 18.7 µM (active) in test [4]; 20.9 µM (active) in [5]. Further, the Potency entry in test [3], in [10], in test [12], in test [8], in test [13] and in test [6] was “inactive” in each case. For the same compound, in test [9], the Potency entry was “inactive”.
For the compound `CC=C1C2C=C(C)CC1(N)c1ccc(=O)[nH]c1C2` (centres undefined), the Potency result in [2], in test [3], in [10], in test [12], in test [4] and in test [8] was “inactive” throughout. Moreover, the Potency result in [11], in [13], in test [5], in [6], in test [7] and in [9] was “inactive” in each case.
`CN1CC(=O)NC1=NC(=O)Nc1cccc(Cl)c1`: the Potency entry in [2], in test [3], in [10], in test [12], in test [4] and in test [8] was “inactive” throughout. Also, the Potency result in test [13] and in test [6] was “inactive” in each case. In addition, the results for the Potency in test [5] and in [9] were 20.9 µM (active) and 8.57 µM (active), respectively.
Regarding `CC1(COc2ccc3c(c2)ncn3-c2ccc3cccc(N4CCC(N)CC4)c3n2)COC1`, the Potency in [1] was 10.3 µM (active); in test [12] it was 0.0469 µM (active); in test [4], 5.26 µM (active); in [13] it was 0.001 µM (active); in [5], 0.001 µM (active); in test [6], 29.6 µM (active). Also, the Potency in test [7] is 16.6 µM (active). Also, the Potency result in test [9] was “inactive”.
For the compound `COc1ccnc(CS(=O)c2nc3ccc(OC(F)F)cc3[nH]2)c1OC` (centres undefined), the Potency result in test [2], in [3], in test [10], in [12], in [4] and in test [8] was “inactive” in each case. Also, the Potency entry in [13], in [5], in test [6], in test [7] and in [9] was “inactive” each time.
On to `CCOC(=O)N1c2ccc(C(F)(F)F)cc2[C@@H](N(Cc2cc(C(F)(F)F)cc(C(F)(F)F)c2)C(=O)OC)C[C@H]1CC`, for which the Potency entry in [2], in [3], in [10], in [12], in test [4] and in [8] was “inactive” throughout. Also, the Potency result in [5] and in [6] was “inactive” throughout.
For the compound `C[C@H]1O[C@@H](n2cc(F)c(=O)[nH]c2=O)[C@H](O)[C@H]1O`, the Potency in test [2] is 18.7 µM (active); in [5] it was 4.69 µM (active). The outcome in test [14], in [15], in [16] and in test [17] was inactive. The Potency entry in [3], in test [12], in [4] and in [6] was “inactive” throughout.
Regarding `CC(C)C[C@@H](N)[C@H](O)C(=O)N[C@H](C(=O)N[C@H](C(=O)N[C@@H](CC(=O)O)C(=O)O)C(C)C)C(C)C`, the Potency result in test [2], in [3], in test [10], in [12], in test [4] and in test [8] was “inactive” throughout. For the same compound, the Potency entry in [13], in test [5] and in test [6] was “inactive” throughout. Also, the Potency in test [9] was 24.1 µM (active).
Turning to `CC[C@H](C=C[C@@H](C)[C@H]1CC[C@H]2[C@@H]3CC=C4C[C@@H](O)CC[C@]4(C)[C@@H]3CC[C@]12C)C(C)C`, the Potency result in test [2], in test [3], in [10], in [12], in [4] and in test [8] was “inactive” throughout. In addition, the Potency result in test [13], in test [5], in test [6], in [7] and in [9] was “inactive” in each case.
For the compound `Cc1nc(C(=O)NCC(=O)O)c(O)c2ccc(Oc3ccccc3)cc12`, the Potency result in test [2], in test [3], in test [10], in test [12], in [4] and in [8] was “inactive” each time. For the same compound, the Potency result in [13] and in test [9] was “inactive” each time.

The values are drawn from PubChem BioAssay (NCATS).
